Assay results reported in PubChem BioAssay (Tox21).
Several values for one entry are separate records, joined by “and”; a condition that tells them apart may be missing. Equal entries are not always repeated. Inconclusive results are not listed. The source holds several records for some structures; these can differ, active in one and inactive in another. Activity calls are given as the source filed them. Unless noted, the call rests on the fitted dose curve.

Assays:
[1] = Nuclear factor erythroid 2-related factor 2/antioxidant responsive element (Nrf2/ARE) small molecule agonists: qHTS cell viability counter screen in human keratinocytes (AID 1919968; active means well fitted curve in the direction sought with a large enough effect in the repeat runs; an effect the other way counts as inactive or inconclusive; further: nearly all actives have a fitted effect of over 55% in size)
How it was run: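 After a 5 h attachment period, ARE-reporter keratinocytes were dosed with compounds in DMSO and then cultured 23 h at 37 C. Cell viability came from CellTiter-Fluor signal read after a further 1 h.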

[2] = Nuclear factor erythroid 2-related factor 2/antioxidant responsive element (Nrf2/ARE) small molecule agonists: luciferase reporter gene qHTS assay in human keratinocytes (AID 1919969); further: nearly all actives have a fitted effect of over 35% in size; further: potency means the concentration at half of the fitted maximal effect
[3] = target: Gonadotropin-releasing hormone receptor (Homo sapiens) (UniProt P30968); assay: Human gonadotropin-releasing hormone receptor (GnRHR) small molecule agonists, calcium flux assay in GnRHR-HEK293 cells (AID 1920063); further: nearly all actives have a fitted effect of over 35% in size
How it was run: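 We seeded human GnRHR-expressing HEK293 cells for 18 hours, loaded them with calcium dye for an hour at 37 C, added test compounds, and recorded fluorescence intensity kinetically for three minutes.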

[4] = target: KiSS-1 receptor (Homo sapiens) (UniProt Q969F8); assay: Human kisspeptin (KISS1R) small molecule agonists, calcium flux assay in KISS1R-HEK293 cells (AID 1920064; active means well fitted curve in the direction sought with a large enough effect in the repeat runs; an effect the other way counts as inactive or inconclusive)
How it was run: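 Kinetic calcium assay, 1 s sampling over 3 min at Ex/Em 480/540, in HEK293 cells engineered with human KISS1R; compounds delivered in DMSO after 1 h dye loading.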

[5] = p53 small molecule agonists, cell-based qHTS assay with human liver microsomes (AID 1963577)
How it was run: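 Compounds act here after metabolic activation: human liver microsomes and NADPH, both at 0.5 mg/mL final, were co-added to p53RE-bla cells. Incubation ran 16 h at 37 C, followed by LiveBLAzer detection.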

[6] = p53 small molecule agonists, cell-based qHTS assay with rat liver microsomes (AID 1963578)
How it was run: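 Read-out is beta-lactamase reporter fluorescence (LiveBLAzer, 2 h, room temperature, dark) in p53RE-bla cells treated 16 h at 37 C with compound, rat liver microsomes and NADPH, both 0.5 mg/mL final.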

[7] = p53 small molecule agonists, cell-based qHTS assay with human liver microsomes: qHTS cell viability counter screen (AID 1963579); further: nearly all actives have a fitted effect of over 45% in size
How it was run: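 Cells carrying the p53 response-element beta-lactamase reporter are treated for 16 h at 37 C with test compounds in the presence of human liver microsomes and NADPH (both 0.5 mg/mL final); ATP-based CellTiter-Glo luminescence then reports viability.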

[8] = p53 small molecule agonists, cell-based qHTS assay with rat liver microsomes: qHTS cell viability counter screen (AID 1963580); further: nearly all actives have a fitted effect of over 45% in size
How it was run: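 p53RE-bla HCT-116 cells were exposed 16 h at 37 C to compounds with rat liver microsomes (0.5 mg/mL) and NADPH (0.5 mg/mL). Viability was measured in the same wells as ATP content by CellTiter-Glo luminescence.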

[9] = p53 small molecule agonists, cell-based qHTS assay: qHTS cell viability counter screen (AID 1963581); further: nearly all actives have a fitted effect of over 45% in size; further: potency means the concentration at half of the fitted maximal effect
How it was run: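 Following 5 h attachment, HCT-116 p53RE-bla cells took up compound for 16 h at 37 C; the reporter was read with B/G FRET substrate (2 h RT), and viability then via CellTiter-Glo ATP luminescence.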

[10] = target: 5-hydroxytryptamine receptor 2A (Homo sapiens) (UniProt P28223); assay: 5-hydroxytryptamine receptor 2A (HTR2A) small molecule antagonists, cell-based qHTS assay (AID 1963586); further: nearly all actives have a fitted effect of over 45% in size; further: potency means the concentration at half of the fitted maximal effect
How it was run: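 Antagonist-mode intracellular calcium assay: DOI (4 nM) added after 5 min compound pre-incubation at room temperature to dye-loaded HTR2A-CHO cells. Fluorescence followed for 3 min, sampled every second.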

[11] = target: 5-hydroxytryptamine receptor 2A (Homo sapiens) (UniProt P28223); assay: 5-hydroxytryptamine receptor 2A (HTR2A) small molecule agonists, cell-based qHTS assay (AID 1963587); further: nearly all actives have a fitted effect of over 30% in size; further: potency means the concentration at half of the fitted maximal effect
How it was run: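 CHO cells stably expressing human HTR2A, plated 18 h, loaded with calcium dye 1 h at 37 C. Agonist mode: compounds added and intracellular calcium fluorescence recorded kinetically for 2 min at 1 sec intervals.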

[12] = target: Muscarinic acetylcholine receptor M1 (Homo sapiens) (UniProt P11229); assay: Cholinergic receptor muscarinic 1 (CHRM1) small molecule antagonists, cell-based qHTS assay (AID 1963588); further: nearly all actives have a fitted effect of over 40% in size
How it was run: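 CHRM1-CHO calcium-flux assay, antagonist mode. Cells were seeded 18 h, dye-loaded 1 h at 37 C and given compound for 5 min at RT, then acetylcholine was added at 50nM. FDSS fluorescence was read 3 min; 15 concentrations, three runs.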

[13] = target: Muscarinic acetylcholine receptor M1 (Homo sapiens) (UniProt P11229); assay: Cholinergic receptor muscarinic 1 (CHRM1) small molecule agonists, cell-based qHTS assay (AID 1963589); further: nearly all actives have a fitted effect of over 35% in size
How it was run: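 Measures agonist-induced intracellular calcium rise. Stable human CHRM1 CHO line, 1 h dye load at 37 C, compounds from DMSO, kinetic fluorescence read.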

[14] = cAMP Responsive Elements (CRE) small molecule agonists, cell-based qHTS assay (AID 1963590)
How it was run: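 A CRE-responsive beta-lactamase reporter in HEK 293T cells was used. Treatment ran 3 h at 37 C; detection used LiveBLAzer B/G FRET substrate for 2 h at room temperature.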

[15] = cAMP Responsive Elements (CRE) small molecule antagonists, cell-based qHTS assay (AID 1963591; active means well fitted inhibition curve with a large enough effect in the signal ratio in the repeat runs, not every such curve was filed as active; the % refers to the signal ratio)
How it was run: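 HEK293T cells carrying a CRE-driven beta-lactamase reporter receive compound and NKH477 (0.25 uM final) for 3 h. Fluorescence from LiveBLAzer B/G FRET substrate is read after 2 h at room temperature.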

[16] = target: Beta-2 adrenergic receptor (Homo sapiens) (UniProt P07550); assay: Adrenergic beta2 receptor (ADRB2) small molecule antagonists, cell-based qHTS assay (AID 1963592); further: nearly all actives have a fitted effect of over 50% in size; further: potency means the concentration at half of the fitted maximal effect
How it was run: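 Cells (CHO, stable ADRB2 overexpression) incubated 18-20hr at 37C; compounds added from DMSO; agonist mix (1nM isoproterenol, 100uM IBMX, 25uM Ro-20-1724) added; 0.5hr RT; d2-cAMP and anti-cAMP-cryptate added; 1hr RT; 665/615 nm read.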

[17] = target: Beta-2 adrenergic receptor (Homo sapiens) (UniProt P07550); assay: Adrenergic beta2 receptor (ADRB2) small molecule agonists, cell-based qHTS assay (AID 1963593);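 further: CHO cells stably overexpressing human ADRB2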
How it was run: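 CHO cells stably over-expressing ADRB2 were plated overnight at 37C, then dosed with compounds plus a stimulation mix containing 100uM IBMX and 25uM Ro-20-1724 for 0.5hr at room temperature. cAMP was measured by HTRF competition, 1hr.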

[18] = target: D(2) dopamine receptor (Homo sapiens) (UniProt P14416); assay: Dopamine D2 receptor (DRD2) small molecule agonists, cell-based qHTS assay (AID 1963594); further: nearly all actives have a fitted effect of over 35% in size
How it was run: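 HEK293 cells stably expressing human DRD2, pre-treated with PDE inhibitor Ro20-1724 (0.1 mM final) and compound 10 min at room temperature, then stimulated with NKH477 (200nM […]) for 30 min. cAMP read by HTRF (665/620 nm).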

[19] = target: D(2) dopamine receptor (Homo sapiens) (UniProt P14416); assay: Dopamine D2 receptor (DRD2) small molecule antagonists, cell-based qHTS assay (AID 1963595; active means well fitted inhibition curve with a large enough effect in the signal ratio in the repeat runs, with a control signal flat; the % refers to the signal ratio)
How it was run: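 HEK293 cells stably expressing DRD2 were preincubated with 0.1 mM Ro20-1724, then with compound for 10 min at room temperature. Cells were stimulated with 200 nM NKH477 plus 12 nM quinpirole for 30 min, and cAMP was read by HTRF.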

[20] = G protein-coupled receptor (GPCR) small molecule agonists, calcium flux assay: HEK293 wild type cell line counter screen (AID 1920065)
How it was run: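 Calcium-sensitive dye, loaded 1 h at 37 C into cells cultured 18 h, reports compound-evoked calcium release as fluorescence (Ex/Em 480/540), measured over 3 min. Agonist mode; 15-point titrations, triplicate.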

Measured: Potency

Gonadotropin-releasing hormone receptor (Homo sapiens), sequence (P30968 whole entry, looked up): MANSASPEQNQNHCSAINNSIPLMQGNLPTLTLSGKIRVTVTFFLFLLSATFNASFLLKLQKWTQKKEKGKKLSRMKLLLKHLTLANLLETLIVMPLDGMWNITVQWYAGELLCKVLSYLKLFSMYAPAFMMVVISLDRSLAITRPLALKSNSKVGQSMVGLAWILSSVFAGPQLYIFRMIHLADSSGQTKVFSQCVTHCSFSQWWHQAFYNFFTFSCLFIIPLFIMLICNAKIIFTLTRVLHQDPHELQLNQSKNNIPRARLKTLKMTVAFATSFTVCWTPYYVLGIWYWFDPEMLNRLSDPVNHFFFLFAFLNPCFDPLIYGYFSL
5-hydroxytryptamine receptor 2A (Homo sapiens), sequence (P28223 whole entry, looked up): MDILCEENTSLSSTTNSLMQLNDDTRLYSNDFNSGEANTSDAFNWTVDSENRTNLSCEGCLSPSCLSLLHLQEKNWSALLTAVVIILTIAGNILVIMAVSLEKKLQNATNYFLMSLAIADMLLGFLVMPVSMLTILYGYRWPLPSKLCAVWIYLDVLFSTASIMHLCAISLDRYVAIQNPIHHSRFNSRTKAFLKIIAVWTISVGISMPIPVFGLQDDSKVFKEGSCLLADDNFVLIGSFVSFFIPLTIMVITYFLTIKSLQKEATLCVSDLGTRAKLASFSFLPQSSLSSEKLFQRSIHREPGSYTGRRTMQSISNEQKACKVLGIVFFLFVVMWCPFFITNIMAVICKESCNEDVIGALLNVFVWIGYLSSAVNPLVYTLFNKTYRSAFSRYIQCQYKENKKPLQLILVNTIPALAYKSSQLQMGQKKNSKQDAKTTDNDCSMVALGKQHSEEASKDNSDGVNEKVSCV
Beta-2 adrenergic receptor (Homo sapiens), sequence (P07550 whole entry, looked up): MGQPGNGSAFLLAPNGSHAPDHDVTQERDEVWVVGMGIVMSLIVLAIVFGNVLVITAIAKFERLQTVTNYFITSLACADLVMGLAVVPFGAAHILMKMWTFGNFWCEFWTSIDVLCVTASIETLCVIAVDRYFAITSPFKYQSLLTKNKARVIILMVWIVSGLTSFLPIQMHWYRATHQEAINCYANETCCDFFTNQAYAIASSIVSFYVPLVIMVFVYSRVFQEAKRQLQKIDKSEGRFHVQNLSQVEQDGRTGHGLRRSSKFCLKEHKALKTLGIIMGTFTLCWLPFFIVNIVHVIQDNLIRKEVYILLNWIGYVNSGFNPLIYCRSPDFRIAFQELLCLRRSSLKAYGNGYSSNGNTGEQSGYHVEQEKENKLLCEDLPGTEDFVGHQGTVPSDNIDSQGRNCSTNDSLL
KiSS-1 receptor (Homo sapiens), sequence (Q969F8 whole entry, looked up): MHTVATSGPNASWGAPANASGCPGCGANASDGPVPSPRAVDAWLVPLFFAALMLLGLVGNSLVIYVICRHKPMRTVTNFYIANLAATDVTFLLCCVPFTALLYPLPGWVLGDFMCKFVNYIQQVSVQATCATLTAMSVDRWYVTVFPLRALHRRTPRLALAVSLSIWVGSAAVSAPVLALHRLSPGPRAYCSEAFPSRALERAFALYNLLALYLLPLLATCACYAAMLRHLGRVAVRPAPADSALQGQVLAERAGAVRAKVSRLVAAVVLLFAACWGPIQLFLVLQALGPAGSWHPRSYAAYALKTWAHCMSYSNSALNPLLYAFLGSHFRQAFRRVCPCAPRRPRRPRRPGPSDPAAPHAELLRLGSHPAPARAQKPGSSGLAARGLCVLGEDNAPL
Muscarinic acetylcholine receptor M1 (Homo sapiens), sequence (P11229 whole entry, looked up): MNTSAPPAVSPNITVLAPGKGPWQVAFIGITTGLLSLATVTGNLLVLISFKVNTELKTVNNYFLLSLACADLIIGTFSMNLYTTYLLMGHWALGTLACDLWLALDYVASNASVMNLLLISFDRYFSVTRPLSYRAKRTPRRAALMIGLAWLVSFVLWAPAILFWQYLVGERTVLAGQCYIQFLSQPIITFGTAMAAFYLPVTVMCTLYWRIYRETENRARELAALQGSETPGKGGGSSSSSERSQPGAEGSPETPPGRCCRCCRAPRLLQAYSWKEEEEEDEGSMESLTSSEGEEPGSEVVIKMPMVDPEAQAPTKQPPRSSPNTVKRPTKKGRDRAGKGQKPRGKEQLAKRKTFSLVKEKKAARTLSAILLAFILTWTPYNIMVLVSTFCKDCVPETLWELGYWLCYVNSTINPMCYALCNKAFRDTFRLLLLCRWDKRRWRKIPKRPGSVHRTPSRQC
D(2) dopamine receptor (Homo sapiens), sequence (P14416 whole entry, looked up): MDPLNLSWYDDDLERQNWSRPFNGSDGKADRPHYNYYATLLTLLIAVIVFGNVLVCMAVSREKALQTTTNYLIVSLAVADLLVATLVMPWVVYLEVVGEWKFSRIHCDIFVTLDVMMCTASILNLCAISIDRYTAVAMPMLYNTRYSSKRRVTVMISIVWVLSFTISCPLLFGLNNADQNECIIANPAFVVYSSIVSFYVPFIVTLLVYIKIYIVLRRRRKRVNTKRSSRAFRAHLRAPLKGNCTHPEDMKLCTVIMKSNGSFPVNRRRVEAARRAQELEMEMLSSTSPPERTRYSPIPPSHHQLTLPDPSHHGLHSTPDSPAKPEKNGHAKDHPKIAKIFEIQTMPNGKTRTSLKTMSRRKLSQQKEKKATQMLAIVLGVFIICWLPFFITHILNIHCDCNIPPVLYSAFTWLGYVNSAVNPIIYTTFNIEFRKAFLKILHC

O=[N+]([O-])C(CO)(CO)CO
not listed: [20]
inactive: all other assays above

CCN(CCN)c1cccc(C)c1
active: [10] 530 nM | [11] 393 nM and 776 nM
not listed: [4] | [16] | [17]
inactive: all other assays above

CC(C)=CCl
not listed: [12] | [17] | [20]
inactive: all other assays above

OC[C@@H](O)[C@@H](O)[C@H](O)[C@H](O)CO
not listed: [9] | [10] | [11] | [12] | [13] | [14] | [20]
inactive: all other assays above

Nc1cccc(N)c1
inactive and 21.4 µM (active): [2]
not listed: [16] | [17] | [20]
inactive: all other assays above

O=C(O)c1ccc2c(c1)C(=O)OC2=O
not listed: [20]
inactive: all other assays above

Clc1ccc(Sc2cc(Cl)c(Cl)cc2Cl)cc1
not listed: [9] | [10] | [20]
inactive: all other assays above

OCc1cccc(Oc2ccccc2)c1
not listed: [20]
inactive: all other assays above

Clc1cc(Cl)c(Cl)cc1Cl
inactive and 16.2 µM (active): [9]
not listed: [4] | [16]
inactive: all other assays above

COC(=O)c1cccc(C(=O)OC)c1
inactive and 15.4 µM (active): [16]
not listed: [3]
inactive: all other assays above

O=C(O)Cc1ccccc1Nc1c(Cl)cccc1Cl
not listed: [4] | [5] | [10] | [11] | [12] | [13]
inactive: all other assays above

CCCCCCCCC
not listed: [4] | [5] | [6] | [10] | [17]
inactive: all other assays above
